Experimental data: the supplement of paper PMC10849652
About 8,800 targets were measured; listed, in parts, are those with a hit and a random draw of the rest. About 0.5% of all pairs of compound and target were hits.

Assays:
Assay in all cases: log2 fold change, soluble protein after heating vs DMSO (PISA); higher = thermal stabilisation; K562 lysate, 10 uM; active = over 0.2 and 3.5 SD of the protein, either way, in both replicates (recomputed)
erlotinib = compound: C#Cc1cccc(Nc2ncnc3cc(OCCOC)c(OCCOC)cc23)c1 [erlotinib]
Procedure, shortened: (§1)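 Quantification was by TMTpro 16plex LC-MS/MS with equalised channel sums, applied to the supernatant after 21,000xg for 90 min. Samples were crude K562 extract at 1 mg/mL protein in PBS pH 7.4 with 1 mM MgCl2, treated with 10 μM compound for 30 min, heated for 3 min across 48°C-58°C, pooled and brought to 0.5% NP-40 at 4°C. Values are log-two fold changes in thermal stability relative to solvent controls, from duplicates.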

[1] = compound: C/C(=N\NC(=O)C1=CC(=CC=C1)S(=O)(=O)N2CCOCC2)/C3=C(C=CC(=C3)Cl)O
Procedure, shortened: as §1

[2] = compound: C1=CC(=CC=C1C2=NC3=C(N2)C=C(C=C3)C(=O)N)OC4=CC=C(C=C4)Cl
Procedure, shortened: as §1

[3] = compound: C1=CC2=C(C=CC(=C2)/C=C\3/C(=O)NC(=NCC4=CC=CS4)S3)N=C1
Procedure, shortened: as §1

[4] = compound: C1=CC2=NC=CN=C2C=C1/C=C/3\C(=O)NC(=O)S3
Procedure, shortened: as §1

[5] = compound: C1=CC=C(C=C1)C2=NC(=C(N2)C3=CC=NC=C3)C4=CC(=C(C=C4)Cl)O
Procedure, shortened: as §1

[6] = compound: C1=CC=C2C(=C1)C3=NNC4=CC=CC(=C43)C2=O
Procedure, shortened: as §1

[7] = compound: C1CCN(C1)C(=O)NC2=CC=CC(=C2)NC3=NC=C(C(=N3)NCCC4=CN=CN4)Br
Procedure, shortened: as §1

[8] = compound: C1CN(CCC1(CC2=CC=C(C=C2)Cl)N)C3=NC=NC4=C3C=CN4
Procedure, shortened: as §1

IRAK-1-4 Inhibitor I = compound: C1COCCN1CCN2C3=CC=CC=C3N=C2NC(=O)C4=CC(=CC=C4)[N+](=O)[O-] [IRAK-1-4 Inhibitor I]
Procedure, shortened: as §1

Measured: log2 fold change

CNIH4 (UniProt Q9P003)
inactive: erlotinib 0.049 | [1] -0.139 | [2] -0.06 | [3] 0.129 | [4] -0.071 | [5] -0.022 | [6] -0.162 | [7] 0.01 | [8] -0.131 | IRAK-1-4 Inhibitor I -0.078

CORO7 isoform 3 (UniProt P57737)
inactive: erlotinib 0.035 | [1] -0.009 | [2] -0.079 | [3] 0.013 | [4] 0 | [5] 0.016 | [6] -0.016 | [7] 0.009 | [8] 0.026 | IRAK-1-4 Inhibitor I -0.04

CMSS1 (UniProt Q9BQ75)
inactive: erlotinib -0.029 | [1] 0.018 | [2] -0.031 | [3] 0.011 | [4] -0.059 | [5] -0.004 | [6] 0.011 | [7] -0.011 | [8] 0.03 | IRAK-1-4 Inhibitor I -0.035

DEF6 (UniProt Q9H4E7)
Chain of UniProt Q9H4E7 (Q9H4E7 whole entry, looked up): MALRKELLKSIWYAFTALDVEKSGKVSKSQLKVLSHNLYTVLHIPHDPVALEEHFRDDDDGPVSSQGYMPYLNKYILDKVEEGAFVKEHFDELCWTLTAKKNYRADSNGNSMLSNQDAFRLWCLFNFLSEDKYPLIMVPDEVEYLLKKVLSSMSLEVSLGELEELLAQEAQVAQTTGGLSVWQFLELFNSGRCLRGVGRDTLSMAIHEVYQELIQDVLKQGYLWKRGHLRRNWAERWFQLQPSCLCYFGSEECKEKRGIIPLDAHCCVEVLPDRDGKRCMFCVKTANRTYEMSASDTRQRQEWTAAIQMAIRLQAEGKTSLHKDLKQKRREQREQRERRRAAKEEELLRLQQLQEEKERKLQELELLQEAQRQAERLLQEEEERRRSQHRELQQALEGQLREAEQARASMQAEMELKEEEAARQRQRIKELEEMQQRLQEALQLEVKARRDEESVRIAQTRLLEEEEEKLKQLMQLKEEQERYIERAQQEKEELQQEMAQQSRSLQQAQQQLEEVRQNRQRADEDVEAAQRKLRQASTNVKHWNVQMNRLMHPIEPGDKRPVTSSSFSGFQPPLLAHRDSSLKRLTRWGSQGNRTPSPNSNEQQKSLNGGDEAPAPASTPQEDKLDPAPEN
inactive: erlotinib 0.02 | [1] 0.07 | [2] -0.072 | [3] 0.067 | [4] -0.104 | [5] 0.016 | [6] -0.131 | [7] 0.05 | [8] 0 | IRAK-1-4 Inhibitor I 0.019

DHRS3 (UniProt O75911)
inactive: erlotinib 0.056 | [1] 0.08 | [2] 0.047 | [3] -0.008 | [4] -0.044 | [5] 0.03 | [6] -0.028 | [7] -0.007 | [8] 0.016 | IRAK-1-4 Inhibitor I 0.046

CSNK2A1 (UniProt P68400)
inactive: erlotinib 0.005 | [1] -0.111 | [2] -0.02 | [3] 0.225 | [5] 0.017 | [6] 0.219 | [7] 0.112 | [8] -0.02 | IRAK-1-4 Inhibitor I 0
active: [4] 0.356

CNDP2 (UniProt Q96KP4)
Chain of UniProt Q96KP4 (Q96KP4 whole entry, looked up): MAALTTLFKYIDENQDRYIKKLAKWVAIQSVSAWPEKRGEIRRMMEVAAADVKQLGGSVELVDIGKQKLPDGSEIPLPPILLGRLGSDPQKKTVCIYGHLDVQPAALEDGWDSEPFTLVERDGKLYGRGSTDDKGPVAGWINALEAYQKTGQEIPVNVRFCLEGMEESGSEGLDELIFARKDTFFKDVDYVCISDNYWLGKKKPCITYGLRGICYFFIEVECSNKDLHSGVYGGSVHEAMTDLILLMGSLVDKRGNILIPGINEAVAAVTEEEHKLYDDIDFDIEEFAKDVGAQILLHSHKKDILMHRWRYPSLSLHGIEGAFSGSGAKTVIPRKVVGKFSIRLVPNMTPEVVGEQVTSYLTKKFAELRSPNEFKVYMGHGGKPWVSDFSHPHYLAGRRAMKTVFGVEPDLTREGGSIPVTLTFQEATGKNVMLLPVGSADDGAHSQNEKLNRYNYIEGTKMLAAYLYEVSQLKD
inactive: erlotinib -0.016 | [1] 0.004 | [2] 0.02 | [3] -0.038 | [4] -0.009 | [5] -0.022 | [6] 0.007 | [7] 0.039 | [8] 0.041 | IRAK-1-4 Inhibitor I 0.051

COX20 isoform 2 (UniProt Q5RI15)
Chain of UniProt Q5RI15 (Q5RI15 whole entry, looked up): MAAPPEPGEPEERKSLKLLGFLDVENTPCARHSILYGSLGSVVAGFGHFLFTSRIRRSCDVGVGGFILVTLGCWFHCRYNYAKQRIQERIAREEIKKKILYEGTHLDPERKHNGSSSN
inactive: erlotinib 0.022 | [1] 0.004 | [2] -0.018 | [3] -0.001 | [4] -0.129 | [5] 0.016 | [6] -0.036 | [7] -0.09 | [8] 0.034 | IRAK-1-4 Inhibitor I 0.048

CSTF2 (UniProt P33240)
inactive: erlotinib -0.036 | [1] -0.002 | [2] 0.048 | [3] -0.048 | [4] 0.044 | [5] 0.011 | [6] -0.04 | [7] 0.002 | [8] 0 | IRAK-1-4 Inhibitor I 0.053

CLIP1 isoform 1 (UniProt P30622)
inactive: erlotinib -0.025 | [1] -0.026 | [2] 0.019 | [3] -0.005 | [4] -0.018 | [5] 0.005 | [6] 0.002 | [7] 0 | [8] -0.012 | IRAK-1-4 Inhibitor I 0.007

DICER1 (UniProt Q9UPY3)
inactive: erlotinib 0.013 | [1] -0.088 | [2] -0.056 | [3] -0.023 | [4] -0.027 | [5] 0.03 | [6] -0.025 | [7] -0.064 | [8] -0.042 | IRAK-1-4 Inhibitor I -0.016

DNAJC5 (UniProt Q9H3Z4)
inactive: erlotinib -0.003 | [1] 0.037 | [2] -0.018 | [3] -0.021 | [4] 0.053 | [5] 0.033 | [6] 0 | [7] 0.049 | [8] -0.005 | IRAK-1-4 Inhibitor I -0.012

DCP1A (UniProt Q9NPI6)
inactive: erlotinib 0.038 | [1] 0.025 | [2] 0.03 | [3] 0.004 | [4] -0.03 | [5] 0.014 | [6] -0.033 | [7] 0.013 | [8] 0.012 | IRAK-1-4 Inhibitor I -0.045

DENND4A isoform 2 (UniProt Q7Z401)
inactive: erlotinib 0.023 | [1] -0.021 | [2] -0.015 | [3] 0.007 | [4] -0.045 | [5] 0.002 | [6] -0.041 | [7] 0.002 | [8] 0.012 | IRAK-1-4 Inhibitor I 0.017

CLPB isoform 2 (UniProt Q9H078)
inactive: erlotinib 0.023 | [1] -0.029 | [2] -0.028 | [3] 0.02 | [4] -0.047 | [5] -0.018 | [6] 0.006 | [7] 0.022 | [8] 0.055 | IRAK-1-4 Inhibitor I -0.002

DPM1 (UniProt O60762)
inactive: erlotinib -0.009 | [1] -0.039 | [2] -0.036 | [3] 0.056 | [4] -0.015 | [5] -0.007 | [6] 0.041 | [7] -0.022 | [8] -0.014 | IRAK-1-4 Inhibitor I -0.008

CSTB (UniProt P04080)
Chain of UniProt P04080 (P04080 whole entry, looked up): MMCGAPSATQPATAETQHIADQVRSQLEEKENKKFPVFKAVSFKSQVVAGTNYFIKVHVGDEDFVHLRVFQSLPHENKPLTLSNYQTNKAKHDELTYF
inactive: erlotinib -0.024 | [1] 0.054 | [2] -0.016 | [3] 0.018 | [4] 0.004 | [5] -0.028 | [6] 0.031 | [7] -0.015 | [8] 0.031 | IRAK-1-4 Inhibitor I 0.082

DLG3 isoform 2 (UniProt Q92796)
inactive: erlotinib -0.048 | [1] -0.085 | [2] 0.073 | [3] 0.002 | [4] -0.046 | [5] -0.012 | [6] -0.013 | [7] 0.019 | [8] -0.001 | IRAK-1-4 Inhibitor I -0.056

CLASP1 (UniProt Q7Z460)
Chain of UniProt Q7Z460 (Q7Z460 whole entry, looked up): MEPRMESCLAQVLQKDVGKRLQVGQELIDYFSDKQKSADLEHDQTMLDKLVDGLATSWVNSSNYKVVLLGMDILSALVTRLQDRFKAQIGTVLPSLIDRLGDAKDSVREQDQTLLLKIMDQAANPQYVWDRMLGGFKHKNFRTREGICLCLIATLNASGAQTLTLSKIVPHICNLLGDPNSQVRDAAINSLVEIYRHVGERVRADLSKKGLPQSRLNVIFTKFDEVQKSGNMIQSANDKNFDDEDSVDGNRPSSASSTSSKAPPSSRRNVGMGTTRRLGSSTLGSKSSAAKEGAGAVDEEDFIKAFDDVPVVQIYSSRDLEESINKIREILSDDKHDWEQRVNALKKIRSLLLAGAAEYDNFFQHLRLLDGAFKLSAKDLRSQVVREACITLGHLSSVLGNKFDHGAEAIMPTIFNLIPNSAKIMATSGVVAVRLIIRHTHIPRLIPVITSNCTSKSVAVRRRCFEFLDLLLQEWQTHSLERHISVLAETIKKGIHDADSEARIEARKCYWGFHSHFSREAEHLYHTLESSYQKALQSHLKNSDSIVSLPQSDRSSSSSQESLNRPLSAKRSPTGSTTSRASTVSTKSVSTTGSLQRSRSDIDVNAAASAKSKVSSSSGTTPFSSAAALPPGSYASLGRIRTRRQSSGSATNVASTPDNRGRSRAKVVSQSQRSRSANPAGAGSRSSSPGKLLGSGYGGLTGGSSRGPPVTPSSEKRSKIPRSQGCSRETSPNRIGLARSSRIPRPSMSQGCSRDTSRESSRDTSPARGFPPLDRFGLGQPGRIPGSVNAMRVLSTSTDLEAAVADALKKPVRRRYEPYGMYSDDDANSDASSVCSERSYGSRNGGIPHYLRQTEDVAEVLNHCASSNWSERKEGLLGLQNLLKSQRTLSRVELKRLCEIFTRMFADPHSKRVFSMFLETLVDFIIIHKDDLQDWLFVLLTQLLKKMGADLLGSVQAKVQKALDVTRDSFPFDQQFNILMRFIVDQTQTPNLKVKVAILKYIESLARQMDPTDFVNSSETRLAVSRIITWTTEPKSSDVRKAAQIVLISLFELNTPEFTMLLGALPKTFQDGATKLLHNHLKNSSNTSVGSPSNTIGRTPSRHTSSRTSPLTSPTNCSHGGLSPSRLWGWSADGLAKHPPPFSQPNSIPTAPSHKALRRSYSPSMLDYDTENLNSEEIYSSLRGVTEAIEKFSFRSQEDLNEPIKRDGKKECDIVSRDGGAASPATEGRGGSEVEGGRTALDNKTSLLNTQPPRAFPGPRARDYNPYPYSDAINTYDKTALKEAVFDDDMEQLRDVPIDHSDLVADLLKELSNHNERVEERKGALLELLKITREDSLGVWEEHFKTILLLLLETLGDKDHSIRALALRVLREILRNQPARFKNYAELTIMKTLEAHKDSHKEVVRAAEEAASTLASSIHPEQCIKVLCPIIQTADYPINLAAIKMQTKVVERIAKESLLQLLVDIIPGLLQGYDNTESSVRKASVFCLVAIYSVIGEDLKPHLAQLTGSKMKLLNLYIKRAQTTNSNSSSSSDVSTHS
inactive: erlotinib 0.042 | [1] 0.082 | [2] -0.029 | [3] -0.022 | [4] 0.01 | [5] 0.026 | [6] -0.041 | [7] -0.035 | [8] 0.02 | IRAK-1-4 Inhibitor I 0.029

CMIP (UniProt Q8IY22)
Chain of UniProt Q8IY22 (Q8IY22 whole entry, looked up): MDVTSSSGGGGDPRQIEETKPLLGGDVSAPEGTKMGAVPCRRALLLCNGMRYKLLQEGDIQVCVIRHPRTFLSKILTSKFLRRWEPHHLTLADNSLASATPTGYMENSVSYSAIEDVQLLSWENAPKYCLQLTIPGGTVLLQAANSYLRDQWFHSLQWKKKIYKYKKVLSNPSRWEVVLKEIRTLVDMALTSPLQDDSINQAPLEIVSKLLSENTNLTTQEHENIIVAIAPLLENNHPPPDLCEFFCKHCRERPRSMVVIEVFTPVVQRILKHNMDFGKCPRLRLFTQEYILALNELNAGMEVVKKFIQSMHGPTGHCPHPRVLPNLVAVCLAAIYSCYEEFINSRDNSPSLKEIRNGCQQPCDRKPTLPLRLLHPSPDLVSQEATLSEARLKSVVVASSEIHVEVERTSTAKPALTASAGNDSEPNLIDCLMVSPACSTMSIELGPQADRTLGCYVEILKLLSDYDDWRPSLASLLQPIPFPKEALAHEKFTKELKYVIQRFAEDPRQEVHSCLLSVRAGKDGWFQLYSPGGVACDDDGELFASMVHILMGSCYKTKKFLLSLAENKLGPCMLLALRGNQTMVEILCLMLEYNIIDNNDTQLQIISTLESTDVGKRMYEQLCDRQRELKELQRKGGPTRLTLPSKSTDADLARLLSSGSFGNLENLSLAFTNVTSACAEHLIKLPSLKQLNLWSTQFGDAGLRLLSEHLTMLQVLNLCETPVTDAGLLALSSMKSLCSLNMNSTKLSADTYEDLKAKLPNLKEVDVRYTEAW
inactive: erlotinib 0.003 | [1] 0.05 | [2] -0.008 | [3] 0.055 | [4] 0.035 | [5] 0.023 | [6] -0.067 | [7] -0.001 | [8] -0.023 | IRAK-1-4 Inhibitor I -0.011

CSNK2A2 (UniProt P19784)
Chain of UniProt P19784 (P19784 whole entry, looked up): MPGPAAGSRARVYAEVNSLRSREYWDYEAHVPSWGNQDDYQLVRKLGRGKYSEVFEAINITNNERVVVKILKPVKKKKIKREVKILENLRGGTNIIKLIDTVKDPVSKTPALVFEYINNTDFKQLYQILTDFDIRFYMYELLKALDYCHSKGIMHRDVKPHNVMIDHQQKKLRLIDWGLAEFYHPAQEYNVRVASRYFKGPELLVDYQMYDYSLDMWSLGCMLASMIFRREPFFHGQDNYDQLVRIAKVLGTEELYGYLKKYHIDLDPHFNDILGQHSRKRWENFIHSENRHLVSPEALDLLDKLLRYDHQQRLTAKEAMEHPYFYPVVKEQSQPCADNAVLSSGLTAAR
inactive: erlotinib 0 | [1] -0.209 | [2] -0.015 | [3] 0.383 | [5] 0.032 | [6] 0.375 | [7] 0.277 | [8] 0.024 | IRAK-1-4 Inhibitor I 0.022
active: [4] 0.699

DBF4 (UniProt Q9UBU7)
Chain of UniProt Q9UBU7 (Q9UBU7 whole entry, looked up): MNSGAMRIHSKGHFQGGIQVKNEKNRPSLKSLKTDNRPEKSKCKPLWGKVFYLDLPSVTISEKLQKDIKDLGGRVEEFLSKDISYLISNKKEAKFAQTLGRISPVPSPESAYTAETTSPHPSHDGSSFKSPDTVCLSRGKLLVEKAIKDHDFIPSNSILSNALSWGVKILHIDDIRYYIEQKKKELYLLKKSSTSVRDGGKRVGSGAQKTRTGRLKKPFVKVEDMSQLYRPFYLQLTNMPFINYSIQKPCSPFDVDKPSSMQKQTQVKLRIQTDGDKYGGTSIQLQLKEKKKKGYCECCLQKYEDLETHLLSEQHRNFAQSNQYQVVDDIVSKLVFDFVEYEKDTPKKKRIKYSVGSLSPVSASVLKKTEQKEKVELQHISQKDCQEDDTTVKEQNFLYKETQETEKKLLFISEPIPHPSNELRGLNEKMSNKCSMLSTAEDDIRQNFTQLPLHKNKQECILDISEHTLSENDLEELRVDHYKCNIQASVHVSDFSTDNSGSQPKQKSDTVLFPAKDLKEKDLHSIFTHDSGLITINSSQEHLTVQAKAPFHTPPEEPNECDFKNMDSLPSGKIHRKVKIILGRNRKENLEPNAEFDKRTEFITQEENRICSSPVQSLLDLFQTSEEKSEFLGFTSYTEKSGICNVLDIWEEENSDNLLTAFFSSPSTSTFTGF
active: [4] -0.342
inactive: erlotinib 0.03 | [1] 0.056 | [2] 0.005 | [3] -0.033 | [5] 0.098 | [6] -0.058 | [7] -0.068 | [8] -0.022 | IRAK-1-4 Inhibitor I 0.04

DARS (UniProt P14868)
inactive: erlotinib 0.006 | [1] 0.037 | [2] -0.039 | [3] 0.027 | [4] 0.019 | [5] -0.004 | [6] -0.04 | [7] -0.012 | [8] -0.024 | IRAK-1-4 Inhibitor I -0.041

DCUN1D4 isoform 3 (UniProt Q92564)
Chain of UniProt Q92564 (Q92564 whole entry, looked up): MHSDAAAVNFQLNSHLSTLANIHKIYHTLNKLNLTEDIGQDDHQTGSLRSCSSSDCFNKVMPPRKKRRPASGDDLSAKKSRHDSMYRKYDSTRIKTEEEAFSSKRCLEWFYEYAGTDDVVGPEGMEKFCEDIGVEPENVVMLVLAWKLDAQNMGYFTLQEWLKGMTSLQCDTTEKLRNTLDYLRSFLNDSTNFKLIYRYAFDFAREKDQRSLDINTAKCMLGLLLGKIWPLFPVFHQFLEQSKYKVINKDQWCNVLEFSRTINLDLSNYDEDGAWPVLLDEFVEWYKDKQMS
inactive: erlotinib -0.025 | [1] -0.118 | [2] 0.068 | [3] -0.127 | [4] -0.063 | [5] -0.026 | [6] -0.053 | [7] -0.09 | [8] -0.113 | IRAK-1-4 Inhibitor I 0.005

CSDE1 isoform 4 (UniProt O75534)
inactive: erlotinib -0.025 | [1] 0.009 | [2] -0.035 | [3] 0.001 | [4] -0.023 | [5] -0.021 | [6] -0.002 | [7] 0.016 | [8] -0.001 | IRAK-1-4 Inhibitor I -0.017

DIAPH1 (UniProt O60610)
inactive: erlotinib -0.004 | [1] -0.006 | [2] 0.002 | [3] 0.007 | [4] -0.002 | [5] -0.001 | [6] -0.006 | [7] -0.01 | [8] -0.001 | IRAK-1-4 Inhibitor I -0.007

CTPS1 (UniProt P17812)
inactive: erlotinib -0.002 | [1] 0.011 | [2] -0.027 | [3] -0.009 | [4] 0.005 | [5] -0.013 | [6] -0.011 | [7] -0.007 | [8] -0.007 | IRAK-1-4 Inhibitor I -0.001
